High-throughput results (PubChem BioAssay)
Rows were chosen to be rich in hits. Some 19% of all compounds tested hit in one or more screens of this group.
HT1080 IDH1KD tx: HT-1080 IDH1 knockdown cell toxicity (counter line); Potency, µM (doses to about 46.1 µM), without a hit: top-dose activity, negative = toxicity, hits mostly cytotoxic; actives 2% (n = 360,000); HT-1080 IDH1 knockdown viability, ATP luminescence, 48 h;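 further: 0% = DMSO wells and -100% = cell-free medium wells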
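Luminescent ATP read-out (CellTiter-Glo, 10 min at room temperature) after 48 h compound exposure at 37 °C gave viability of IDH1-knockdown HT-1080 cells. Activity was normalised to DMSO and cell-free wells, then fitted as concentration-response curves.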
KB-3-1 tox: kills parental KB-3-1 adenocarcinoma cells; KB-3-1 viability, CellTiter-Glo ATP luminescence, 72 h; Potency, µM (titrated, usually from 46.1 µM), actives largely listed as cytotoxic; actives 1.4% (n = 400,000); AID 1347075; further: nearly all actives have a fitted effect of over 60% in size
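Cytotoxicity measured as CellTiter-Glo luminescence after 72 h at 37 C. Compound titrations were pinned onto drug-naive KB-3-1 parental adenocarcinoma cells grown in DMEM with 10% FBS, and normalized data fitted to concentration-response curves.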
DT40 TDP1 CPT: DT40-hTDP1 cell growth loss with CPT. chicken DT40 Tdp1-/-;hTDP1 cells + 20 nM CPT, ATP luminescence, 48 h. Potency, µM (highest dose often 46.2 µM), inactives show at the highest dose activity change, negative = growth inhibition, most hits filed as inhibitors. actives 12% (n = 420,000). AID 686979; further: nearly all actives have a fitted effect of over 55% in size
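Chicken DT40 Tdp1-/- cells stably complemented with human TDP1 were seeded at 400 cells/well in medium containing 20 nM camptothecin, exposed to pin-transferred compounds, and grown at 37 °C for at least 48 hr. Viability was read as ATP luminescence.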
HT1080-NT tox: kills 2HG-producing HT-1080-NT fibrosarcoma cells; HT-1080-NT fibrosarcoma viability, CellTiter-Glo ATP luminescence, 48 h; actives 1.6% (n = 360,000); Potency, µM (series often up to 46.1 µM), inactives show top-dose activity, negative = less viability, hits mostly cytotoxic; AID 686970;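 further: NT is the 2HG producing partner of a matched IDH1 knockdown line; 0% = DMSO-treated cells and -100% = media-only wells without cells; nearly all actives have a fitted effect of over 55% in size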
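Compounds were tested in concentration-response format on HT-1080-NT cells for 48 hours at 37 degrees C. Cell viability came from CellTiter-Glo luminescence; curves were classified by r2, response magnitude and activity.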
KB-V1 cytotox: KB-V1 MDR subline cytotoxicity; AID 1347076; actives 3.4% (n = 400,000); KB-V1 MDR cells viability, CellTiter-Glo, 72 h; Potency, µM (highest dose often 46.1 µM), usual class: cytotoxic; further: nearly all actives have a fitted effect of over 60% in size
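KB-V1 MDR subline cells in DMEM (phenol-red free, 10% FBS) exposed to compounds in qHTS concentration series for 72 h at 37 degrees C. Viability read by CellTiter-Glo luminescence; concentration-effect curves fitted after normalization and correction.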
DT40 TDP1 no CPT: qHTS for Inhibitors of human tyrosyl-DNA phosphodiesterase 1 (TDP1): qHTS in cells in absence of CPT; DT40 Tdp1-/- hTDP1 cells, no CPT, ATP luminescence, 48 h; Potency, µM (highest dose often 46.2 µM), inactives show at the highest dose activity change, negative = growth inhibition, most hits filed as inhibitors; actives 15% (n = 420,000); further: nearly all actives have a fitted effect of over 55% in size
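Readout: luminescence from CellTiter-Glo after 30 min in the dark at RT. Cells: DT40 Tdp1-/- with stable hTDP1, 400/well. Exposure: compounds alone, ≥48 hr, 37 °C.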
* hit, by the source's call; i = inactive; ? = inconclusive; / = no result given. The call rests on the fitted dose curve; in most records, active means well fitted curve in the direction sought with a large enough effect; inconclusive means small, poorly fitted or top-dose-only effect, or another doubt; inactive means no such curve, though single readings can be large; an effect the other way counts as inactive or inconclusive. Unless noted, on the % scale 0 is the no-effect control and ±100 the full control effect; potency means the concentration at half of the fitted maximal effect.

SMILES	HT1080 IDH1KD tx	KB-3-1 tox	DT40 TDP1 CPT	HT1080-NT tox	KB-V1 cytotox	DT40 TDP1 no CPT
Cc1ccc(Sc2cc(C(=O)NCCN(C)C)c3ccccc3n2)cc1	-23%	i	?	?	i	?
COc1ccc(S(=O)(=O)Nc2cc(SCC(=O)O)c(O)c3ccccc23)cc1	-6%	?	3.3µM*	?	?	5.2µM*
O=c1ccc2c(ccc3ncccc32)o1	3%	i	-17%	1%	i	12µM*
Cc1ccc(-c2c[n+](CC(=O)c3ccc(Br)cc3)c3n2CCCCC3)cc1	?	?	1.5µM*	21µM*	i	1.6µM*
COc1ccc(N2CCN(C(=O)Cn3ncc4c3-c3cc(C)ccc3OC4)CC2)cc1	/	i	-20%	/	i	-18%
Brc1ccccc1Cn1cnc2ccccc21	-11%	i	?	2%	i	21µM*
Cn1nc(-c2ccccc2)c(N2CCCCC2)cc1=O	4%	i	-4%	6%	i	?
CCOC(=O)c1c(NC(=O)CCS(=O)(=O)c2ccccc2)sc2c1CCN(C)C2	5%	i	16µM*	-25%	i	16µM*
CCCCn1c(SCC(=O)NC(=O)Cc2ccccc2)nc2ccccc2c1=O	0%	i	-13%	-3%	i	6%
COc1cc(/C=N/NC(=O)COc2cccc(F)c2)ccc1OS(=O)(=O)c1ccc(C)cc1	?	?	18µM*	-1%	5.8µM*	26µM*
CC(=O)N1c2c(cc(Br)cc2S(=O)(=O)N2CCN(C(=O)c3ccco3)CC2)CC1C (stereo not drawn)	0%	i	21µM*	4%	?	18µM*
CCOCCn1cnc2sc(C(=O)NCCCN3CCOCC3)c(C)c2c1=O	6%	i	4%	7%	i	15%
COc1ccc(C(=O)Nc2ccc(C)c(S(=O)(=O)N3CCOCC3)c2)cc1S(=O)(=O)N1CCCC1	15%	i	21µM*	7%	i	?
CCN(CC)CCSc1nnc2c3ccccc3n(Cc3ccccc3)c2n1	?	?	23µM*	?	i	16µM*
Cc1cccc(N2CCN(C(=O)c3cnn(-c4cccc(Cl)c4C)c3C3CCNCC3)CC2)c1C	/	/	3.7µM*	/	/	5.2µM*
Cc1c(OCC(=O)N(C)c2ccccc2)ccc2c3c(c(=O)oc12)CCC3	-6%	i	-6%	-4%	9.2µM*	-18%
O=C(Nc1cnn(Cc2c(Cl)cccc2Cl)c1)C(c1ccccc1)c1ccccc1	-14%	i	23µM*	-12%	i	16µM*
CCOc1ccc(NC(=O)c2sc(N3CCOCC3)nc2-c2ccccc2)cc1	-3%	i	?	-9%	?	23µM*
O=C(CSc1nc2ccc(Nc3nc(N4CCOCC4)nc(N4CCOCC4)n3)cc2s1)Nc1ccccc1Cl	-28%	?	21µM*	?	?	?
CC(/C=C1\SC(=Nc2cccnc2)NC1=O)=C\c1ccccc1	0%	16µM*	4.1µM*	-16%	8.2µM*	2.9µM*
O=C(CSc1nnc(C2COc3ccccc3O2)o1)N1CCCCC1 (stereo not drawn)	0%	i	-8%	-1%	i	-9%
Cc1ccc(CNC(=O)CN2C(=O)NC3(CC(C)CC(C)(C)C3)C2=O)cc1 (stereo not drawn)	3%	i	-3%	-1%	?	9%
Cc1ccc2cc(C#N)c(N3CCN(C(=O)c4cccs4)CC3)nc2c1	11%	i	?	0%	?	21µM*
O=[N+]([O-])c1cccc(-c2cc(-c3cc(Br)ccc3O)[nH]n2)c1	?	21µM*	?	?	21µM*	21µM*
Cc1ccc(NC(=O)CN(C)C(=O)Cc2ccc(Cl)c(Cl)c2)cc1	?	i	29µM*	-15%	i	?
SMILES	HT1080 IDH1KD tx	KB-3-1 tox	DT40 TDP1 CPT	HT1080-NT tox	KB-V1 cytotox	DT40 TDP1 no CPT
O=C(CN1CCN(c2ncccn2)CC1)Nc1ccccc1-n1cccc1	5%	i	?	0%	12µM*	13µM*
COC(=O)N1CCC[C@@]2(CCN(C(=O)Nc3cccc(C#N)c3)C2)C1	/	/	?	/	/	0.046µM*
O=C(c1cc(-c2cccnc2)nc2ccccc12)N1CCN(S(=O)(=O)c2cccs2)CC1	-7%	i	?	-11%	i	23µM*
COc1cc(NC(=O)c2cc(-c3cccc(OC)c3)n[nH]2)cc(OC)c1	/	i	15µM*	/	i	21µM*
COc1ccc(-c2nnc(SCc3cc(C)cc(C)c3)o2)cc1	14%	i	?	22%	21µM*	?
CS(=O)(=O)Oc1ccc(Br)cc1/C=C1/N=C(c2ccco2)OC1=O	15%	i	-17%	10%	i	-8%
COc1ccc(CNCCC(c2ccc(OC)cc2)c2ccccc2OC)cc1 (stereo not drawn)	21µM*	?	18µM*	15µM*	?	6.5µM*
CCOc1ccc(-c2nc3c(s2)CCc2onc(-c4ccc(OC)cc4)c2-3)cc1	0%	i	-16%	12%	i	?
CCOC(=O)c1ccc(NC(=O)CCc2c(C)n(CC)c3cc(-c4ccccc4OC)nn3c2=O)cc1	/	i	12%	/	?	-12%
C/C(=N\NC(=O)c1nonc1N)c1cccs1	7%	i	-18%	4%	i	-15%
Cc1ccccc1NS(=O)(=O)c1ccc(C(=O)N2CCCCCC2)cc1	-24%	i	?	-8%	i	?
CCOc1ccc(C(=O)N2CCN(S(=O)(=O)c3cccs3)CC2)c(OCC)c1	-2%	i	?	9%	i	?
Cc1ccccc1NC(=O)c1oc(=O)c2ccccc2c1-c1ccccc1	-8%	i	-2%	-14%	i	?
Cc1ccccc1Nc1c(-c2ccc(O)cc2)nc2c(C)cccn12	/	i	16µM*	/	i	?
